# Source: the supplement of paper PMC10849652
# About 8,800 targets were measured; listed, in parts, are those with a hit and a random draw of the rest. About 0.5% of all pairs of compound and target were hits. Unmarked numbers belong to inactive results.
# Tests used:
# Assay in all cases: log2 fold change, soluble protein after heating vs DMSO (PISA); higher = thermal stabilisation; K562 lysate, 10 uM; active = over 0.2 and 3.5 SD of the protein, either way, in both replicates (recomputed)
# [1] = compound: CCCS(=O)(=O)Nc1ccc(F)c(C(=O)c2c[nH]c3ncc(-c4ccc(Cl)cc4)cc23)c1F [vemurafenib]
# Procedure, shortened: (§1)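 Dounce homogenisation of K562 pellets in PBS pH 7.4 with 1 mM MgCl2 produced a crude extract, used at 1 mg/mL protein. Exposure to 10 μM compound lasted 30 min, and aliquots were then heated for 3 min across 48°C-58°C, pooled and brought to 0.5% NP-40 at 4°C. The supernatant after 21,000xg for 90 min was quantified by TMTpro 16plex LC-MS/MS with channel sums equalised. Duplicate values are given as log-two fold change in thermal stability relative to solvent controls.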
# [2] = compound: CCCS(=O)(=O)Nc1ccc(F)c(C(=O)c2c[nH]c3ncc(Cl)cc23)c1F
# Procedure, shortened: as §1
# [3] = compound: CCN(CCCOc1ccc2c(Nc3cc(CC(=O)Nc4cccc(F)c4)[nH]n3)ncnc2c1)CCOP(=O)(O)O [barasertib]
# Procedure, shortened: as §1
# [4] = compound: CC[C@@H]1C(=O)N(C)c2cnc(Nc3ccc(C(=O)NC4CCN(C)CC4)cc3OC)nc2N1C1CCCC1
# Procedure, shortened: as §1
# [5] = compound: CC[C@@H]1C(=O)N(C)c2cnc(Nc3ccc(C(=O)N[C@H]4CC[C@H](N5CCN(CC6CC6)CC5)CC4)cc3OC)nc2N1C(C)C [volasertib]
# Procedure, shortened: as §1
# [6] = compound: CCn1c(C(=O)N(C2CC2)C2CC2)cc2c3c(ncn3C)c(Nc3cc(C)n(C)n3)nc21
# Procedure, shortened: as §1
# [7] = compound: CCn1cc(-c2ccnc3[nH]c(-c4cccc(CN(C)C)c4)cc23)c(-c2ccc(NC(=O)N(C)C)cc2)n1
# Procedure, shortened: as §1
# [8] = compound: CN1CCC(CNc2ccc3ncc(-c4cccc(OC(F)(F)F)c4)n3n2)CC1
# Procedure, shortened: as §1
# [9] = compound: CN1CCN(CCOc2cc(OC3CCOCC3)c3c(Nc4c(Cl)ccc5c4OCO5)ncnc3c2)CC1 [saracatinib]
# Procedure, shortened: as §1
# [10] = compound: CN1CCN(c2nc(C3=C(c4c[nH]c5ccccc45)C(=O)NC3=O)c3ccccc3n2)CC1 [sotrastaurin]
# Procedure, shortened: as §1
# UniProt Q9UNA0, sequence (Q9UNA0 whole entry, looked up): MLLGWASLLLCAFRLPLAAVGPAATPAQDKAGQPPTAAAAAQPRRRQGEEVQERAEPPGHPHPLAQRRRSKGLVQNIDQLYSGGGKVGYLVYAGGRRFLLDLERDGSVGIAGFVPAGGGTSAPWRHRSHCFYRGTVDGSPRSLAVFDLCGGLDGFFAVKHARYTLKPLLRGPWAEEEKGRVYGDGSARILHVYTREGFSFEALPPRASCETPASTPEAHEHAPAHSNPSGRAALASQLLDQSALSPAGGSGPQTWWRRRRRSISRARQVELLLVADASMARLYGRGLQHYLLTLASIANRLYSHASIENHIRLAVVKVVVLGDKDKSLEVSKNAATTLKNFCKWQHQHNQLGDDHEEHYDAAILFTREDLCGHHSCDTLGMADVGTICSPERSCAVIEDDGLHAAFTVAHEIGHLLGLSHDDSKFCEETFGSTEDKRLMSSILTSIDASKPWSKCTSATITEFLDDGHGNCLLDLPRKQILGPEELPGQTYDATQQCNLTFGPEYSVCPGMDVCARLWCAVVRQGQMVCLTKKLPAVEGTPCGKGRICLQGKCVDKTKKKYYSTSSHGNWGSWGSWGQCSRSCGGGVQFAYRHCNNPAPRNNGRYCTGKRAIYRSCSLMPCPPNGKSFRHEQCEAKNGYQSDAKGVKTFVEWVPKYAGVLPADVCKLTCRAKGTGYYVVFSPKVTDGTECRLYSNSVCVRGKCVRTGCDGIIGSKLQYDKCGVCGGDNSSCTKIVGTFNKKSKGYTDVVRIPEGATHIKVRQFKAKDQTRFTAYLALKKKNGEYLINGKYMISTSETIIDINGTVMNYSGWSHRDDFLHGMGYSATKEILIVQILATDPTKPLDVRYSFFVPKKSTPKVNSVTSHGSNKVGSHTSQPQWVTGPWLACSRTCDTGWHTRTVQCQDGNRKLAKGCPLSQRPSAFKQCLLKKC
# UniProt Q9NQW6, sequence (Q9NQW6 whole entry, looked up): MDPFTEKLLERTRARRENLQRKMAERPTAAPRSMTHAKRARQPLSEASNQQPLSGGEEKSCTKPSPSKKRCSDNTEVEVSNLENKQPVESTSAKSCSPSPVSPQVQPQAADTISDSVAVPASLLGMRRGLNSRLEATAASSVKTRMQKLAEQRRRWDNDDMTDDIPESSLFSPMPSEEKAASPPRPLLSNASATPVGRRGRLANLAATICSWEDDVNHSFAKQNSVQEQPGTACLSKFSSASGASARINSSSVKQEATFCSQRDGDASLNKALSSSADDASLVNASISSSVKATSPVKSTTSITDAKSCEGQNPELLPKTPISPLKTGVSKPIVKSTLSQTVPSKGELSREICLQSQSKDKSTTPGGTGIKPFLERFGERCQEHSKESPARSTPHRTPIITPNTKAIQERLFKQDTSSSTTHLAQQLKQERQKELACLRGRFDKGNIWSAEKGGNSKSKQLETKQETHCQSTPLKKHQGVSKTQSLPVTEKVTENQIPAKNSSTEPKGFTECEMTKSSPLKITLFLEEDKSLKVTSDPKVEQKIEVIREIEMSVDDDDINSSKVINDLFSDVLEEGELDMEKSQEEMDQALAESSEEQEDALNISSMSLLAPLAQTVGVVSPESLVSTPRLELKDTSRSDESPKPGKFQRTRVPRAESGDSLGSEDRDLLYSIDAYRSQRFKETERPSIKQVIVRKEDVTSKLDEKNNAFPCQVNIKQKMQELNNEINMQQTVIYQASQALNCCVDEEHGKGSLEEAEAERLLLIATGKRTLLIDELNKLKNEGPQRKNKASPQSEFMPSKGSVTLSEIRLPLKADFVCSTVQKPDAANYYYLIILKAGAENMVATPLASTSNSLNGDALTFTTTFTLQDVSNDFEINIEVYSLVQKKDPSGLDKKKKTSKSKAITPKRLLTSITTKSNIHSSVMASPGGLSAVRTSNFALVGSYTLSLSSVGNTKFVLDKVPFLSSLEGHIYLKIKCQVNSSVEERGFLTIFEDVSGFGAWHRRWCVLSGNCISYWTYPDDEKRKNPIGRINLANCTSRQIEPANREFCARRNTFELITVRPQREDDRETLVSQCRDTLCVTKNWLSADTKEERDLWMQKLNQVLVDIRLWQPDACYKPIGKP
# UniProt Q9Y4X0, sequence (Q9Y4X0 whole entry, looked up): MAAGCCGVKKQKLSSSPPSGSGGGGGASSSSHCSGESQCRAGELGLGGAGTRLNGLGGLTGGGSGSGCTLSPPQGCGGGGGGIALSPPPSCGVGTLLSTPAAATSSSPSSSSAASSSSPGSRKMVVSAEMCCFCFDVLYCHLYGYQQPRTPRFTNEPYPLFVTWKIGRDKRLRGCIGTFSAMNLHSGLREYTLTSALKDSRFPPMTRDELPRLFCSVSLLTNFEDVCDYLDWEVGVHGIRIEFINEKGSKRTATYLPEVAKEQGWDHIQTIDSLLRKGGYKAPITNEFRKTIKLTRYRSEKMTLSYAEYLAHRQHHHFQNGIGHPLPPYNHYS
# UniProt Q99943, sequence (Q99943 whole entry, looked up): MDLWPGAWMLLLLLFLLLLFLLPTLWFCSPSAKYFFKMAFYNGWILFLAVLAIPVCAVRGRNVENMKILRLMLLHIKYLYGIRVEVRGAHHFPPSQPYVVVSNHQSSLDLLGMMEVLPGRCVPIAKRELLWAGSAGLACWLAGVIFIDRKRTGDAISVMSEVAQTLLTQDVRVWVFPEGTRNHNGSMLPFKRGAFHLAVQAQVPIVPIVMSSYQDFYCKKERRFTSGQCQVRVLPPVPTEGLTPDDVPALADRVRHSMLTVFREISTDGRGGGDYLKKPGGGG
# UniProt P04083, sequence (P04083 whole entry, looked up): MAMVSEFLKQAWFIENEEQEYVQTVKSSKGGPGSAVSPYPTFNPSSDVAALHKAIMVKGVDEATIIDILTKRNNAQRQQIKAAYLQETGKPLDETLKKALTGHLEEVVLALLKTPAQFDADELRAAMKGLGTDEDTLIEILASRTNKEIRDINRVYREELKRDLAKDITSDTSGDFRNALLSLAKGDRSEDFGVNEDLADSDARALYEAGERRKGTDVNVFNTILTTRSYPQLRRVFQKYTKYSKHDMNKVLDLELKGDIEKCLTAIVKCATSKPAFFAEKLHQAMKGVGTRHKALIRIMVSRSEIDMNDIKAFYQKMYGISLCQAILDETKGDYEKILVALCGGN
# UniProt Q8NFV4, sequence (Q8NFV4 whole entry, looked up): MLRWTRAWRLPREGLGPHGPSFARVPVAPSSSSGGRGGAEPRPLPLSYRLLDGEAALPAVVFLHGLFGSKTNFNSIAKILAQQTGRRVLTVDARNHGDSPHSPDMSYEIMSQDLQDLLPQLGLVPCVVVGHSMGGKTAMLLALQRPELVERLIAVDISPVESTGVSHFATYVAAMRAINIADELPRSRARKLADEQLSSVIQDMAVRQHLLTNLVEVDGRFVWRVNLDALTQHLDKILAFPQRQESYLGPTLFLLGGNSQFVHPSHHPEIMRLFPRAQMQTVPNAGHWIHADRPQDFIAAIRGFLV
Target,log2 fold change [1],log2 fold change [2],log2 fold change [3],log2 fold change [4],log2 fold change [5],log2 fold change [6],log2 fold change [7],log2 fold change [8],log2 fold change [9],log2 fold change [10]
ANLN (UniProt Q9NQW6),-0.012,0.019,0.003,0.01,-0.014,-0.035,-0.067,-0.014,0.002,0.009
ANXA1 (UniProt P04083),-0.007,-0.027,-0.038,-0.022,-0.011,0.008,0.028,0.049,-0.019,0.017
ADAMTS5 (UniProt Q9UNA0),0.063,0.047,0.038,0.066,0.038,-0.15,-0.939 (active),0.292,0.083,-0.045
ABHD11 (UniProt Q8NFV4),0.062,-0.051,0.093,-0.029,-0.082,0.028,-0.109,0.024,-0.026,-0.016
AMMECR1 (UniProt Q9Y4X0),0.067,0,0.008,-0.019,-0.03,-0.026,-0.012,0.032,0,0.008
AKR1B1 (UniProt P15121),0.006,0.024,0.02,0.072,-0.015,0.008,-0.054,0.116,0.065,-0.012
AGPAT1 (UniProt Q99943),0.008,0.016,0.038,-0.013,0.006,-0.004,0.068,-0.049,0.038,-0.009
